A selection: hits, their analogues and other compounds. The true share with any hit is near 18%.
DT40 TDP1 CPT – DT40-hTDP1 cell growth loss with CPT; AID 686979; Potency, µM (titrated, usually from 46.2 µM), inactives show top-dose activity change, negative = growth inhibition, usual class: inhibitors; actives 12% (n = 420,000); chicken DT40 Tdp1-/-;hTDP1 cells + 20 nM CPT, ATP luminescence, 48 h; further: nearly all actives have a fitted effect of over 55% in size
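Chicken DT40 Tdp1-/- cells stably complemented with human TDP1 were seeded at 400 cells/well in medium containing 20 nM camptothecin, exposed to pin-transferred compounds, and grown at 37 °C for at least 48 hr. Viability was read as ATP luminescence.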
TDP1 cell noCPT – qHTS for Inhibitors of human tyrosyl-DNA phosphodiesterase 1 (TDP1): qHTS in cells in absence of CPT | DT40 Tdp1-/- hTDP1 cells, no CPT, ATP luminescence, 48 h | Potency, µM (titrated, usually from 46.2 µM), for inactives: at the highest dose activity change, negative = growth inhibition, most hits filed as inhibitors | actives 15% (n = 420,000) | AID 686978, 2013; further: nearly all actives have a fitted effect of over 55% in size
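Seeded 400 DT40-hTDP1 cells/well (vehicle DMSO, no 20 nM CPT); pinned compounds; ≥48 hr at 37 °C; CellTiter-Glo luminescence as viability measure.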
TDP1 inh – blocks human tyrosyl-DNA phosphodiesterase 1; actives 0.28% (n = 350,000); Potency, µM (doses to about 130 µM), inactives show at the highest dose activity change, negative = inhibition, actives largely listed as inhibitors; recombinant TDP1, AlphaScreen DNA substrate cleavage; AID 485290; Q9NUW8; further: nearly all actives have a fitted effect of over 40% in size
Target sequence (Q9NUW8 whole entry, looked up): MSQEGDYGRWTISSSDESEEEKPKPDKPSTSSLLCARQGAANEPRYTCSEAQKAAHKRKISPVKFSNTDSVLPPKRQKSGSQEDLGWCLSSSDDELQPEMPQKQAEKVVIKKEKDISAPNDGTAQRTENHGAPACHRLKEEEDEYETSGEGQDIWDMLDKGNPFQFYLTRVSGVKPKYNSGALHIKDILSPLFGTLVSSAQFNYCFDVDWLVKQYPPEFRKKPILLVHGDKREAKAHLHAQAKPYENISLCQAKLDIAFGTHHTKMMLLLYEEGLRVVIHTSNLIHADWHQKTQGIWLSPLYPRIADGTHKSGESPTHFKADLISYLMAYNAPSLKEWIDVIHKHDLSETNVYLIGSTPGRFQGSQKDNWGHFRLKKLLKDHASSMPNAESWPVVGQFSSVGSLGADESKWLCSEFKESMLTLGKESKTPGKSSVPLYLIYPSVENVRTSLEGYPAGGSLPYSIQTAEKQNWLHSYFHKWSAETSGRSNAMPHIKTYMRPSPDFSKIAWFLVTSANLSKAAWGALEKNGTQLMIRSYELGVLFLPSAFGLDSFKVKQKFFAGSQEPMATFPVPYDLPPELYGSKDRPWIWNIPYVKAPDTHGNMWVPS
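E. coli-derived human Tdp1, 1 nM final. Cpd preinc 15 min RT; substrate 15 nM final, 5 min RT; AS bead mix 10 ug/ml final, 10 min RT. Signal loss = tyrosine-FITC cleavage. No-enzyme wells = max signal.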
PLK1 PBD inh – blocks phosphopeptide binding to human PLK1 polo-box domain. P53350. Plk1 PBD binding of FITC phosphopeptide, fluorescence polarization. Potency, µM, without a hit: max response, negative = inhibition, actives largely listed as inhibitors. actives 2.8% (n = 360,000). AID 720504; further: series mostly up to about 57 µM; nearly all actives have a fitted effect of over 65% in size
VDR inh – inhibitors of human vitamin D receptor | P11473 | VDR-SRC2-3 peptide fluorescence polarization, 2 h | Potency, µM, for inactives: max response, negative = inhibition, actives largely listed as inhibitors | actives 0.93% (n = 400,000)
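Signal is fluorescence polarization, reporting how far test compounds block the interaction of VDR with the SRC2-3 coregulator peptide after a 2 h room-temperature incubation.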
GCN5L2 inh – blocks human GCN5L2 histone acetyltransferase | Potency, µM (top dose mostly 58.9 µM), for inactives: at the top dose activity change, negative = inhibition, most hits filed as inhibitors | actives 0.21% (n = 390,000) | Q92830 | GCN5L2 HAT assay, ThioGlo1 CoA-SH fluorescence
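GCN5L2 (20nM final) in 50mM HEPES, 0.1mM EDTA pH 7.5, 0.01% Tween-20 was preincubated 15 min at room temperature with compound, then given ThioGlo1 (50uM), H3(1-25) peptide (75uM) and acetyl-CoA (70uM); CoA-thiol fluorescence (Ex340/Em540) was read at 0 and 20 min.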
* hit, by the source's call; [ ] = another dose, or the depositor's remark. The call rests on the fitted dose curve; in most records, active means well fitted curve in the direction sought with a large enough effect; inconclusive means small, poorly fitted or top-dose-only effect, or another doubt; inactive means no such curve, though single readings can be large; an effect the other way counts as inactive or inconclusive. On the % scale 0 is the no-effect control and ±100 the full control effect; potency means the concentration at half of the fitted maximal effect.

What do the screens show for `CCOC1=C2CN(S(=O)(=O)c3ccc(C)cc3)[C@H](c3ccccc3)C[C@@H]2N(S(=O)(=O)c2ccc(Br)cc2)[C@H](c2ccccc2)C1`?
DT40 TDP1 CPT: inconclusive; TDP1 cell noCPT: 11.6µM*; PLK1 PBD inh: -7.3%

How did CCCCC(=O)NC(c1ccccc1Cl)c1c(O)ccc2ccccc12 (stereo not given) do in these assays?
DT40 TDP1 CPT: inconclusive; TDP1 cell noCPT: inconclusive; TDP1 inh: 2.7%; PLK1 PBD inh: -1.6%; VDR inh: 2.4%; GCN5L2 inh: -8.1%

Results for O=C(Nc1ccc(NC(=O)C23CC4CC(CC(C4)C2)C3)cc1)c1cc(F)c(F)cc1Cl ?
DT40 TDP1 CPT: inconclusive; TDP1 cell noCPT: 13µM*; TDP1 inh: 3.4%; PLK1 PBD inh: -17.8%; VDR inh: -23.7%; GCN5L2 inh: 0.2%

Results for COc1cc(CCC(=O)Nc2ccc(Cl)c(C(F)(F)F)c2)cc(OC)c1OC ?
DT40 TDP1 CPT: 18.4µM*; TDP1 cell noCPT: 8.2µM*; TDP1 inh: 0.6%; PLK1 PBD inh: 1.5%; VDR inh: -11.6%; GCN5L2 inh: -1.0%

What do the screens show for `Cc1ccc(Nc2nc(NCc3ccco3)nc3nccnc23)c(C)c1`?
DT40 TDP1 CPT: inconclusive; TDP1 cell noCPT: inconclusive; TDP1 inh: 8.91µM*; VDR inh: -4.5%

Results for O=C(C[C@H]1C/C=C\C[C@H](Cc2ccc(F)cc2)C(=O)OC[C@@H]2CCCN2C1=O)N[C@H](CO)Cc1ccccc1 ?
DT40 TDP1 CPT: -28.4%; TDP1 cell noCPT: -28.3%; TDP1 inh: 2.6%; PLK1 PBD inh: -4.6%; VDR inh: 7.1%; GCN5L2 inh: 0.9%

Results for C[C@@H]1CN([C@H](C)CO)C(=O)c2c(c3ccccc3n2C)-c2ccccc2CO[C@H]1CN(C)C(=O)Nc1ccccc1 ?
DT40 TDP1 CPT: inconclusive; TDP1 cell noCPT: inconclusive; PLK1 PBD inh: -9.8%

What do the screens show for `CCCOc1ccc2oc(=O)c3c(c2c1)CCCN3C(=O)CN(C)Cc1ccccc1`?
DT40 TDP1 CPT: inconclusive; TDP1 cell noCPT: 20.6µM*; TDP1 inh: 6.9%; PLK1 PBD inh: -7.7%; VDR inh: -8.8%; GCN5L2 inh: -12.5%

Results for CC(=O)Nc1cccc(-c2cc(NC(C)=O)c3ncc(-c4cccc(C(C)=O)c4)n3c2)c1 ?
DT40 TDP1 CPT: 23.1µM*; TDP1 cell noCPT: 10.3µM*; PLK1 PBD inh: inconclusive

What do the screens show for `CC(C)(C)n1nc2c(c1NC(=O)c1cccc(Cl)c1)CS(=O)(=O)C2`?
DT40 TDP1 CPT: -4.9%; TDP1 cell noCPT: 22.1%; TDP1 inh: 6.2%; PLK1 PBD inh: -16.5%; VDR inh: -15.6%; GCN5L2 inh: -4.8%

Results for O=C(c1ccc(S(=O)(=O)NCC2CCCO2)cc1)N1CCN(c2cccc(Cl)c2)CC1 (stereo not given) ?
DT40 TDP1 CPT: 14.6µM*; TDP1 cell noCPT: 14.6µM*; TDP1 inh: -13.7%; PLK1 PBD inh: -16.5%; VDR inh: -18.6%; GCN5L2 inh: -1.8%

What do the screens show for `O=C(c1cc(C(F)(F)F)cc(C(F)(F)F)c1)N1CCC2(CC1)CN(c1ccccc1)C2`?
DT40 TDP1 CPT: inconclusive; TDP1 cell noCPT: 13µM*; VDR inh: -11.4%; GCN5L2 inh: -11.0%

What do the screens show for `COC(=O)Cn1c(CN2CCc3ccccc3C2)nc2c1c(=O)n(C)c(=O)n2C`?
DT40 TDP1 CPT: 13µM*; TDP1 cell noCPT: 20.6µM*; TDP1 inh: 3.1%; PLK1 PBD inh: -6.4%; VDR inh: -10.8%; GCN5L2 inh: 0.9%

What do the screens show for `Cc1c(NC(=O)CSc2ccccc2Cl)c(=O)n(-c2ccccc2)n1C`?
DT40 TDP1 CPT: 0.7%; TDP1 cell noCPT: -10.3%; TDP1 inh: -2.6%; PLK1 PBD inh: -7.3%; VDR inh: 2.2%; GCN5L2 inh: 2.9%

How did COc1ccc(S(=O)(=O)N(Cc2ccco2)Cc2cc3ccccc3[nH]c2=O)cc1 do in these assays?
DT40 TDP1 CPT: inconclusive; TDP1 cell noCPT: inconclusive; TDP1 inh: 6.4%; PLK1 PBD inh: -10.2%; VDR inh: 0.2%; GCN5L2 inh: 1.3%

Results for Cc1cc(Nc2ccc(O)cc2)n2c(nc3ccccc32)c1C#N ?
DT40 TDP1 CPT: -2.0%; TDP1 cell noCPT: -3.4%; TDP1 inh: -3.7%; PLK1 PBD inh: -9.6%; VDR inh: 2.2%; GCN5L2 inh: -15.2%

What do the screens show for `COc1ccc(-c2onc(C)c2-c2cscn2)c(O)c1`?
DT40 TDP1 CPT: 5.5%; TDP1 cell noCPT: -1.4%; TDP1 inh: 2.6%; PLK1 PBD inh: -13.4%; VDR inh: 1.1%; GCN5L2 inh: -1.9%

What do the screens show for `CC(C)Oc1ccc(S(=O)(=O)N2CCCCC2)cc1NC(=O)C1=NN(c2ccccc2)C(=O)CC1`?
DT40 TDP1 CPT: inconclusive; TDP1 cell noCPT: inconclusive; PLK1 PBD inh: 0.2%

How did Cc1c(CNCCCc2ccccc2)c(C(=O)O)c(C)n1Cc1cccc(Cl)c1 do in these assays?
DT40 TDP1 CPT: inconclusive; TDP1 cell noCPT: 20.6µM*; TDP1 inh: 5.1%; VDR inh: 2.0%; GCN5L2 inh: 3.9%

Results for Cc1ccc(C(=O)N2CCN=C2SCc2ccc([N+](=O)[O-])cc2)cc1 ?
DT40 TDP1 CPT: inconclusive; TDP1 cell noCPT: 14.6µM*; TDP1 inh: 3.4%; PLK1 PBD inh: -14.4%; VDR inh: -17.2%; GCN5L2 inh: -5.7%

How did CCOc1ccc(NC(=O)Cn2cc(C(=O)c3ccc(CC)cc3)c(=O)c3cc(C)ccc32)cc1 do in these assays?
DT40 TDP1 CPT: -12.4%; TDP1 cell noCPT: -24.3%; TDP1 inh: 3.8%; VDR inh: -3.8%; GCN5L2 inh: -1.1%

How did O=c1[nH]c(/C=C\c2cccc(F)c2)nc(O)c1[N+](=O)[O-] do in these assays?
DT40 TDP1 CPT: 4.6%; TDP1 cell noCPT: 2.2%; PLK1 PBD inh: 0.4%; VDR inh: 39.8µM*; GCN5L2 inh: -1.3%

Results for CC(NC(=O)C(Cc1ccccc1)=NO)c1ccccc1 (stereo not given) ?
DT40 TDP1 CPT: 20.6µM*; TDP1 cell noCPT: 23.1µM*; PLK1 PBD inh: -0.7%; VDR inh: -24.3%

What do the screens show for `CN(C)c1ccc(N/C(=N\S(=O)(=O)c2cccs2)c2ccccc2)cc1`?
DT40 TDP1 CPT: inconclusive; TDP1 cell noCPT: 6.51µM*; TDP1 inh: 0.0%; PLK1 PBD inh: 1.1%; VDR inh: -16.0%; GCN5L2 inh: -21.0%

How did COc1ccc(C(=O)c2c(C(F)(F)F)oc3c2C(=O)c2ccccc2C3=O)cc1 do in these assays?
DT40 TDP1 CPT: 4.61µM*; TDP1 cell noCPT: 7.31µM*; TDP1 inh: 11.6%; PLK1 PBD inh: -12.7%; VDR inh: 0.0%; GCN5L2 inh: -9.5%
